This is one part of a sample in which hits are shown more often than they occur.
HIV RNase H inh-1 = inhibitors of HIV-1 reverse transcriptase RNase H; P04585; RT-RNase H RNA/DNA duplex cleavage, fluorescence; inhibition, % at 10 µM; hit rate 1.9% among 65,000; AID 565; in the data active = inhibition above about 50%
RmlC RmlD mix = RmlC/RmlD inhibition, mixture screen. RmlC/RmlD coupled enzyme inhibition, 384-well mixture HTS. inhibition, % at 5.5 µM. hit rate 0.39% among 110,000; in the data active = inhibition above about 30%, passing the limit was not always enough; inconclusive = no clear call, values can overlap the other calls
HIV RNase H inh-2 = confirmation of HIV-1 reverse transcriptase RNase H inhibitors. inhibition, % at 10 µM. shares compounds with HIV RNase H inh-1. hit rate 39% among 1,000. AID 651. Recombinant RT RNase H, fluorescent RNA/DNA duplex cleavage; in the data active = inhibition above about 48%; inconclusive = no clear call, values can overlap the other calls
Numbers stand for hits.

For C=CCn1c(SCCN2CCOCC2)nc2c1c(=O)[nH]c(=O)n2C the results were HIV RNase H inh-1 inactive and RmlC RmlD mix inactive.
`Cc1ccc(F)c([C@H]2C3C=CCC(c4ccccc4)C3C(=O)N2Cc2ccccc2)c1` (some centres undefined) gave RmlC RmlD mix inactive.
COc1ccc(OC)c(C2C(C(=O)O)c3ccccc3C(=O)N2C)c1 (centres undefined) was read as HIV RNase H inh-1 65, RmlC RmlD mix inactive and HIV RNase H inh-2 inactive.
For CCCCNC(=O)c1cc2c(=O)n3cccc(C)c3nc2n(CCN2CCOCC2)c1=N the results were HIV RNase H inh-1 inactive.
COc1cccc(N2[C@@H](CC(=O)O)c3cc(C(F)(F)F)ccc3S2(=O)=O)c1 was read as RmlC RmlD mix inactive.
O=C(c1coc(=O)c(Br)c1)N1CCCc2ccccc21 was read as HIV RNase H inh-1 inactive and RmlC RmlD mix inactive.
`COCCn1c(SCc2c(F)cccc2Cl)nc2c1c(=O)[nH]c(=O)n2C` gave HIV RNase H inh-1 57, RmlC RmlD mix inactive and HIV RNase H inh-2 inactive.
For O=C1c2cccc3c(Cl)ccc(c23)C(=O)N1O the results were HIV RNase H inh-1 inactive and RmlC RmlD mix inactive.
`Cc1ccccc1NC(=O)CSc1nnc(-c2ccco2)c(-c2ccco2)n1` gave RmlC RmlD mix inactive.
For COc1ccc(C(=O)Nc2ccccc2C(=O)NC(C(=O)NCc2ccco2)C(C)C)cc1 (centres undefined) the results were HIV RNase H inh-1 82, RmlC RmlD mix inactive and HIV RNase H inh-2 inactive.
`Cc1cccn2c(=O)c3cc(C(=O)NCc4cccnc4)c(=N)n(C)c3nc12` gave HIV RNase H inh-1 inactive.
Screening CNc1sc(C(=O)c2cccs2)c(N)c1-c1nc2ccccc2s1 returned HIV RNase H inh-1 75 and HIV RNase H inh-2 inactive.
COC(=O)C1(Cc2ccc(O)cc2)OC(=O)C(O)=C1c1ccc(O)cc1 (centres undefined) was read as RmlC RmlD mix inactive.
Screening O=C(Nc1ccc2c(c1)OCO2)c1ccc2c(c1)S(=O)(=O)c1ccccc1C2=O returned RmlC RmlD mix inactive.
For N#Cc1nc(-c2cccs2)oc1NCc1ccccc1 the results were HIV RNase H inh-1 inactive and RmlC RmlD mix inactive.
For Clc1cc(Sc2ccc(Br)cc2)nnc1-c1ccccc1 the results were RmlC RmlD mix inactive.
Screening Cc1ccc(-c2ccc(=O)n(CCC(=O)NCCN3CCCCC3C)n2)cc1 (centres undefined) returned HIV RNase H inh-1 inactive and RmlC RmlD mix inactive.
For COC(=O)c1ccc(CSc2nc3c(cnn3-c3ccc(Cl)cc3)c(=O)[nH]2)o1 the results were HIV RNase H inh-1 59, RmlC RmlD mix inactive and HIV RNase H inh-2 inactive.
`CCn1c(=S)sc2nc(C)sc21` gave HIV RNase H inh-1 84, RmlC RmlD mix inactive and HIV RNase H inh-2 inactive.
`O=C(O)C(Cc1ccccc1)N1C(=O)c2ccccc2C1=O` (centres undefined) gave RmlC RmlD mix inactive.
`C[C@@H](O)[C@H]1C(=O)N2C(C(=O)O)=C(S[C@@H]3CN[C@H](C(=O)N(C)C)C3)[C@H](C)[C@H]12` gave RmlC RmlD mix inactive.
For CCCc1ccc(OCc2ccc(C(=O)N3CCN(c4ccccn4)CC3)o2)c(OC)c1 the results were HIV RNase H inh-1 inactive and RmlC RmlD mix inactive.
Screening N#CC1=C(N)SC(N)=C(C#N)C1c1ccoc1 returned HIV RNase H inh-1 86, RmlC RmlD mix inactive and HIV RNase H inh-2 inactive.
For Cc1ccc(Cn2c(Sc3ncccn3)nc3c2c(=O)[nH]c(=O)n3C)cc1 the results were HIV RNase H inh-1 inactive and RmlC RmlD mix inactive.
COC(=O)c1cc(C)nc(N)c1C#N was read as RmlC RmlD mix inactive.
CCCCCC(=O)Cc1cc(O)cc2c1C(=O)Oc1cc(O)c(C(=O)O)c(CCCCC)c1O2 was read as RmlC RmlD mix inactive.
`Cc1ccc(-n2sc3ccccc3c2=O)cc1S(=O)(=O)N1CCCCC1` gave HIV RNase H inh-1 96, RmlC RmlD mix inactive and HIV RNase H inh-2 48.
`CC[C@H]1CC2CN3CCc4c([nH]c5c([C@H]6C[C@H]7[C@H](CC)CN(C)[C@@H](Cc8c6[nH]c6ccccc86)[C@H]7C(=O)OC)c(OC)ccc45)C(C(=O)OC)(C2)C13` gave RmlC RmlD mix inactive.
For CCO[C@H]1OC(C(=O)O)=C[C@@H](c2coc3ccccc3c2=O)[C@@H]1CCCO the results were RmlC RmlD mix inactive.
For Clc1cccc(Cl)c1COc1ccccn1 the results were HIV RNase H inh-1 inactive and RmlC RmlD mix inactive.
Cc1ccc(NC(=O)CSc2nnc(-c3ccco3)c(-c3ccco3)n2)cc1 was read as HIV RNase H inh-1 97, RmlC RmlD mix inactive and HIV RNase H inh-2 inactive.
`CCCCCCCC(=O)NC(Nc1ccc(S(N)(=O)=O)cc1)C(Cl)(Cl)Cl` (centres undefined) gave RmlC RmlD mix inactive.
Screening CC(C)CSc1nc2c(c(=O)[nH]c(=O)n2C)n1CCc1ccccc1 returned HIV RNase H inh-1 inactive and RmlC RmlD mix inactive.
Screening C/C=C/CSc1nc2c(c(=O)[nH]c(=O)n2C)n1Cc1ccc(C)cc1 returned HIV RNase H inh-1 80, RmlC RmlD mix inactive and HIV RNase H inh-2 72.
For COC(=O)C1=C(C(=O)c2ccccc2)C(c2cccs2)n2nnnc2N1 (centres undefined) the results were HIV RNase H inh-1 inactive and RmlC RmlD mix inactive.
c1ccc(Cc2nn3c(Cn4nnc5ccccc54)nnc3s2)cc1 was read as HIV RNase H inh-1 74 and HIV RNase H inh-2 68.
`Cc1sccc1C1C(C#N)=C(N)SC(N)=C1C#N` gave HIV RNase H inh-1 60 and HIV RNase H inh-2 inactive.
For CCc1ccc(NC(=O)CCNS(=O)(=O)c2cccc3nonc23)cc1 the results were HIV RNase H inh-1 inactive and RmlC RmlD mix inactive.
For CS(=O)(=O)N1CC(C(=O)NC2CCCC2)Oc2ccc(Cl)cc21 (centres undefined) the results were RmlC RmlD mix inactive.
C=CCOC(=O)C1=C(C)NC(SCC(=O)N(CC)CC)=C(C#N)C1c1ccccc1 (centres undefined) was read as HIV RNase H inh-1 inactive.
`Cc1ccc2nc(-c3cccc(NC(=O)c4ccc5c(c4)OCCO5)c3)oc2c1` gave HIV RNase H inh-1 inactive and RmlC RmlD mix inactive.
For CC(NC(=S)NCCc1ccccc1)C(c1cccs1)N1CCN(Cc2ccccc2)CC1 (centres undefined) the results were RmlC RmlD mix inactive.
Cc1ccc(C2C(/C=C3/SC(=S)NC3=O)=C(c3cccs3)Oc3ccccc32)cc1 (centres undefined) was read as RmlC RmlD mix inactive.
For CCOC(=O)c1c(N)sc2c1CCSC2 the results were RmlC RmlD mix inactive.
`N#Cc1c(N)sc(=S)c2c1CCN(Cc1ccccc1)C2` gave HIV RNase H inh-1 66, RmlC RmlD mix 119 and HIV RNase H inh-2 inactive.
Screening Cc1nn(CCc2nc(-c3ccco3)cs2)c2[nH]c(=O)cc(C(F)(F)F)c12 returned HIV RNase H inh-1 88, RmlC RmlD mix inactive and HIV RNase H inh-2 69.
Screening O=C(Nc1cccc(-c2cn3cccnc3n2)c1)c1ccco1 returned HIV RNase H inh-1 inactive and RmlC RmlD mix inactive.
Screening CC1=CC(=O)c2c(O)ccc(O)c2C1=O returned RmlC RmlD mix inactive.
Screening COCCn1c(SCCN2CCOCC2)nc2c1c(=O)[nH]c(=O)n2C returned HIV RNase H inh-1 88, RmlC RmlD mix inactive and HIV RNase H inh-2 60.
`O=C(COc1ccccc1)Nc1nc(-c2ccc(S(=O)(=O)N3CCOCC3)cc2)cs1` gave HIV RNase H inh-1 66, RmlC RmlD mix inactive and HIV RNase H inh-2 inactive.
Screening CCC(CC)c1nc(NCCC(=O)O)c2ccccc2n1 returned HIV RNase H inh-1 76, RmlC RmlD mix inactive and HIV RNase H inh-2 inactive.
